# Records with an inconclusive call do not appear. A number with no mark means an inactive call. The source made the active and inactive calls. Calls come from the whole dose curve.
# Assay: A High-Content qHTS Against Drug Library for the Identification of Small Molecules that Inhibit DYT1 Early Onset Primary Dystonia-Associated Cell Pathology (AID 1645839)
# Conditions: HEK293 Flp-In EGFP-delE TorsinA, punctate imaging, 48 h; series mostly up to 46.1 µM; % pathology change, negative = correction: at the top concentration
# Excerpt: Nicole Calakos M.D., Ph.D.
# Duke University School of Medicine, Durham, NC
# In DYT1 dystonia due to delGAG in the TOR1A gene, there is a robust and widely replicated finding of TorsinA protein mislocalization caused when the mutant protein is in excess of the wildtype protein (1-7). Stable HEK293 cell lines were created that replicate this phenomenon. Inducible expression of an EGFP-hu delE TorsinA encoding cDNA causes pronounced punctate cellular distribution. […] This phenotypic difference in EGFP-huTorsinA fusion protein distribution serves as an indicator of cell pathology. […] RNAi screen results with the assay were validated in DYT1 patient cell phenotypes, intersected with a known dystonia gene, and led to discovery of new human genetic dystonia associations.
# The bioassay described herein is a high-content image screen with two readouts. The "%pathology" readout is the primary qHTS data channel, while the "cellcount" is the counterscreen qHTS channel. Desired active compounds are those that show inhibition in %pathology channel but no activity or minimal toxicity in cellcount readout.
# 1. Kustedjo, K., Bracey, M.H., and Cravatt, B.F. (2000). […] J. Biol. Chem. 275, 27933 - 27939.
# 2. Bragg, D.C., Kaufman, C.A., Kock, N., and Breakefield, X.O. (2004). Inhibition of N-linked glycosylation prevents inclusion formation by the dystonia-related mutant form of torsinA. Mol. Cell. Neurosci. 27, 417 - 426.
# 3. Gonzalez-Alegre, P., and Paulson, H.L. (2004). Aberrant Cellular Behavior of Mutant TorsinA Implicates Nuclear Envelope Dysfunction in DYT1 Dystonia. J. Neurosci. 24, 2593 - 2601.
# 4. Goodchild, R.E., and Dauer, W.T. (2004). Mislocalization to the nuclear envelope: an effect of the dystonia-causing torsinA mutation. Proc. Natl. Acad. Sci. U. S. A. 101, 847 - 852.
# 5. Kock, N., Allchorne, A.J., Sena-Esteves, M., Woolf, C.J., and Breakefield, X.O. (2006). RNAi blocks DYT1 mutant torsinA inclusions in neurons. Neurosci. Lett. 395, 201 - 205.
# 6. Hewett, J.W., Nery, F.C., Niland, B., Ge, P., Tan, P., Hadwiger, P., Tannous, B.A., Sah, D.W.Y., and Breakefield, X.O. (2008). siRNA knock-down of mutant torsinA restores processing through secretory pathway in DYT1 dystonia cells. Hum. Mol. Genet. 17, 1436 - 1445.
# 7. Calakos, N., Patel, V.D., Gottron, M., Wang, G., Tran-Viet, K.N., Brewington, D., Beyer, J.L., Steffens, D.C., Krishnan, R.R., and Zuchner, S. (2010). Functional evidence implicating a novel TOR1A mutation in idiopathic, late-onset focal dystonia. J. Med. Genet. 47, 646 - 650.
# 8. Rittiner* JE, Caffall* ZF, Hernandez-Martinez R, Sanderson SM, Pearson JL, Tsukayama KK, Liu AY, Xiao C, Tracy S, Shipman MK, Hickey P, Johnson J, Scott B, Stacy M, Saunders-Pullman R, Bressman S, Simonyan K, Sharma N, Ozelius LJ, Cirulli ET, Calakos N. Functional Genomic Analyses of Mendelian and Sporadic Disease Identify Impaired eIF2alpha Signaling as a Generalizable Mechanism for Dystonia. Neuron. 2016 Dec 21;92(6):1238-1251. doi: 10.1016/j.neuron.2016.11.012. Epub 2016 Dec 8. PMID: 27939583; PMCID: PMC5320521.
# High-content, High-throughput Drug Screening Assay
# The TorsinA mislocalization assay was modified from the previously published assay to accommodate compound testing in 1536 well format.1 Briefly, Flp-In T-REx 293 cells from Invitrogen in which a single copy of a cDNA is recombined into a specific genomic locus was used to create tetracycline-inducible expression of cDNA encoding either EGFP-hTOR1A (WT) or EGFP-delE hTOR1A (DYT1). WT and DYT1 cells were diluted to a concentration of 2 x 10^5 cells/mL in reduced serum media (DMEM High Glucose containing 1% tetracycline-tested FBS, 2 mM L-Glutamine, and 1% Penicillin/Streptomycin). 4 µl of WT cells and 4 µl of DTY1 cells were added to column 1 and columns 2-48, respectively, of a poly-D-lysine-coated, low base, black, clear bottom 1536 well plate (Corning, Corning, NY) using the BioRAPTR FRD Microfluidic Workstation (Beckman Coulter, Indianapolis, IN). The final cell number was 800 cells/well. […]
# Potency is the fitted concentration of half-maximal effect.
SMILES,"% pathology change, negative = correction",Potency
CN(C)CCc1c[nH]c2ccc(CS(=O)(=O)N3CCCC3)cc12,14.2%,
CCCOc1ccc(C(=O)OCCN(CC)CC)cc1N,11.9%,
N[C@@H](C(=O)N[C@@H]1C(=O)N2C(C(=O)O)=C(Cl)CS[C@H]12)c1ccccc1,10.3% [at 9.22 µM],
CCN[C@H]1C[C@H](C)S(=O)(=O)c2sc(S(N)(=O)=O)cc21,-21.3%,
NCCCC(O)(P(=O)(O)O)P(=O)(O)O,19.7%,
COC(c1ccccc1)(c1ccccc1)[C@H](Oc1nc(C)cc(C)n1)C(=O)O,8.9%,
CCC(C)(C)c1ccc(CC(C)CN2C[C@@H](C)O[C@@H](C)C2)cc1 (stereo not given in full),3.74%,
O=S(=O)(O)CCS,1.63%,
CC(C)(C)NC(=O)[C@H]1CC[C@H]2[C@@H]3CC[C@H]4NC(=O)C=C[C@]4(C)[C@H]3CC[C@]12C,-16.5%,
Cn1c(=O)c2c(ncn2CC(O)CO)n(C)c1=O (stereo not given),18.5%,
NNC(=O)c1ccncc1,0.645%,
S=P(N1CC1)(N1CC1)N1CC1,-22% [at 104 µM],
Nc1nc(F)nc2c1ncn2[C@@H]1O[C@H](CO)[C@@H](O)[C@@H]1O,8.12%,
CC(C)(Sc1cc(C(C)(C)C)c(O)c(C(C)(C)C)c1)Sc1cc(C(C)(C)C)c(O)c(C(C)(C)C)c1,8.88%,
Cc1cccc(N(C)C(=S)Oc2ccc3ccccc3c2)c1,0.772%,
CCCCc1oc2ccc(NS(C)(=O)=O)cc2c1C(=O)c1ccc(OCCCN(CCCC)CCCC)cc1,,5.01 µM (active)
COc1ncnc(NS(=O)(=O)c2ccc(N)cc2)c1OC,17.7%,
CC(N)C12CC3CC(CC(C3)C1)C2 (stereo not given),-9.03%,
CC1(C)[C@H](C(=O)O)N2C(=O)C[C@H]2S1(=O)=O,0.993%,
CN(CCOc1ccc(CC2SC(=O)NC2=O)cc1)c1ccccn1 (stereo not given),-2.95%,

SMILES,"% pathology change, negative = correction",Potency
CC[C@H](C)C(=O)O[C@H]1C[C@@H](C)C=C2C=C[C@H](C)[C@H](CC[C@@H]3C[C@@H](O)CC(=O)O3)[C@H]21,-12.6%,
CNS(=O)(=O)Cc1ccc2[nH]cc(CCN(C)C)c2c1,-5.4%,
CC(C)C1CCC(C(=O)N[C@H](Cc2ccccc2)C(=O)O)CC1 (stereo not given in full),-2.29%,
O=C(O)CSCC(=O)NC1CCSC1=O (stereo not given),12.5%,
O=S(=O)(c1cccc2cnccc12)N1CCCNCC1,20.5%,
CC(C(=O)O)c1ccc2c(c1)CC(=O)c1ccccc1S2 (stereo not given),6.96%,
CN1CCN(c2c(F)cc3c(=O)c(C(=O)O)cn4c3c2OCN4C)CC1,6.57% [at 19.1 µM],
CN1CCN(c2c(F)cc3c(=O)c(C(=O)O)cn(CCF)c3c2F)CC1,8.82%,
CNNCc1ccc(C(=O)NC(C)C)cc1,19.7%,
COc1c(N2CCNC(C)C2)c(F)cc2c(=O)c(C(=O)O)cn(C3CC3)c12 (stereo not given),1.4%,
CCN(C)C(=O)Oc1cccc([C@H](C)N(C)C)c1,-16.3%,
COc1cc(NCc2ccc3nc(N)nc(N)c3c2C)cc(OC)c1OC,-11.5%,
COC(=O)Nc1nc2ccc(Sc3ccccc3)cc2[nH]1,-36.7%,
C[C@@H]1CN(c2c(F)c(N)c3c(=O)c(C(=O)O)cn(C4CC4)c3c2F)C[C@H](C)N1,2.49% [at 19.1 µM],
CNS(=O)(=O)CCc1ccc2[nH]cc(C3CCN(C)CC3)c2c1,6.85%,
CCn1cc(C(=O)O)c(=O)c2cc(F)c(N3CCNCC3)cc21,4.95%,
CCOCC(O)COc1ccc(NC(=O)CC[S+](C)C)cc1 (stereo not given),4.19%,
C#CCN[C@@H]1CCc2ccccc21,1.15%,
COCCCOc1cc(C[C@@H](C[C@H](N)[C@@H](O)C[C@H](C(=O)NCC(C)(C)C(N)=O)C(C)C)C(C)C)ccc1OC,3.39%,
COc1ccccc1OCC(O)COC(N)=O (stereo not given),-4.06%,

# — PubChem BioAssay (NCATS)
